KLF5 inhibitor – kruppel-like factor 5 inhibition; DLD-1 KLF5 promoter-luciferase reporter, luminescence; inhibition, % at 5 µM; 290,000 compounds, 0.23% hits; AID 1700;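 active means inhibition above a per-plate limit of that plate's mean compound inhibition plus 3 SD, cut at about 60% in these data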;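 further: higher means less KLF5 promoter-driven luciferase light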
Ba/F3 V617F tox – reduce viability of Ba/F3 cells dependent on JAK2V617F; Ba/F3 EpoR-JAK2V617F viability, ATP luminescence; AID 1446; 220,000 compounds, 1.1% hits; inhibition, % at 5.6 µM;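 active means inhibition above the campaign mean plus 3 SD over all tested compounds, cut at about 24% in these data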;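 further: cytokine-independent growth of Ba/F3 cells driven by EpoR plus mutant JAK2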
APP transl inh – APP translation inhibition | SH-SY5Y APP 5'UTR-luciferase reporter, luminescence | inhibition, % at 2 µM | 190,000 compounds, 0.82% hits | AID 1285;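 active means inhibition above a set limit, derived from the sample mean plus 3 SD, cut at about 45% in these data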
aSyn UTR inh – 5' untranslated region of α-synuclein, MLPCN primary screen; alpha-synuclein 5'UTR reporter, inhibitor activity; inhibition, % (tested at 7.5 µM); 300,000 compounds, 0.82% hits; AID 1813; in the data active means inhibition above about 60%;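 further: H4 neuroglioblastoma cells stably carrying SNCA 5'UTR luciferase fusion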
IEC-6 cytotox – kills IEC-6 intestinal cells in KLF5 counter-screen; AID 1825; inhibition, % at 5 µM; IEC-6 cytotoxicity, luminescence viability; 290,000 compounds, 0.78% hits; in the data active means inhibition above about 22%
BaF3 parental – reduces parental Ba/F3 cell viability, JAK2V617F counter-screen; CellTiter-Glo ATP luminescence; inhibition, % at 5.6 µM; 220,000 compounds, 1.1% hits;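 active means inhibition above a per-campaign cutoff, the mean inhibition of all tested compounds plus 3 SD, cut at about 27% in these data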
Numbers stand for hits; - = inactive; ? = inconclusive; . = no result shown. In the library only some 2.1% were active in any assay of this set; here they are far more common.

SMILES	KLF5 inhibitor	Ba/F3 V617F tox	APP transl inh	aSyn UTR inh	IEC-6 cytotox	BaF3 parental
CCN1CCN(CCCN(Cc2ccco2)C(=S)Nc2ccc(Cl)c(C)c2)CC1	-	38	-	-	-	28
Cc1c(N)cc[n+](CC(=O)c2ccccc2)c1C	-	81	-	-	-	63
Cc1ccc(S(=O)(=O)Nc2ccc3nc(C)sc3c2)cc1	-	33.6	-	-	-	39.1
CCN(C(=O)Cn1c(=O)oc2ccccc21)c1cccc(C)c1	-	.	.	-	-	.
COc1ccc(CCN2CC(C(=O)N3CCSCC3)CCC2=O)cc1 (stereo unspecified)	-	.	.	-	-	.
C(=C1/CCCC2=C1Nc1ncnn1C2c1ccccc1)/c1ccccc1 (stereo unspecified)	-	55	-	-	26	54
COc1ccc(OC)c(NC(=O)CSc2nc3ccccc3c3nc4ccccc4n23)c1	-	-	-	.	-	-
O=C(/C=C/c1ccccc1)Nc1ccc(NC(=O)c2cccs2)cc1	-	-	.	-	-	-
CCC(=O)NC1(Cc2ccc(O)cc2)CCCCC1	-	-	-	-	-	-
CCSc1ncc(Cl)c(C(=O)Nc2ccc(S(N)(=O)=O)cc2)n1	-	.	.	-	-	.
Clc1cccc(C[n+]2cc(-c3ccccc3)n3c2CCC3)c1	-	64.7	-	-	-	64.7
COc1ccc(OC)c(-c2cc(C(=O)N/N=C(\C)c3cccnc3)c3ccccc3n2)c1	-	.	.	-	-	.
COc1ccc(-c2nc(NC(=O)C3=NN(c4cccc(C)c4)C(=O)CC3)sc2C)cc1	-	-	-	-	-	-
C=CC[n+]1c(-c2ccc(Cl)cc2Cl)csc1Nc1ccc(NC(C)=O)cc1	-	-	-	94	-	-
CCn1nnc2cc(C(=O)NCCc3ccccc3F)ccc21	-	.	.	63	-	.
COc1ccc(C(=O)Nc2nc3ccccc3s2)cc1	-	.	.	67.1	-	.
Cc1cc(C(=O)COc2cccnc2[N+](=O)[O-])c(C)n1-c1ccccc1F	-	-	.	67.5	-	-
O=C(c1ccccc1)N1C(=O)C(c2ccccc2)Oc2ccccc21 (stereo unspecified)	-	-	.	81.7	-	-
OC(COc1ccccc1)CN1CCN(CC(O)COc2ccccc2)CC1 (stereo unspecified)	-	-	-	-	-	-
CCOC(=O)c1ccc(NC(=O)Nc2ccc(Cl)cn2)cc1	-	-	-	-	-	-
N=c1c2c(n(Cc3ccccc3)c3c1CCC3)CCC2	-	62.2	-	-	-	60.2
COc1ccc2[nH]c3c(NCCC4=CCCCC4)ncnc3c2c1	-	64	-	-	-	75
CC(C)N1CCc2c(sc(NC(=O)c3nc4ccccc4s3)c2C(N)=O)C1	-	-	-	-	-	-
COc1ccc(/C=C2/SC(=S)N(CCCC(=O)Nc3ccc(O)cc3)C2=O)cc1	-	-	.	68	-	-
O=C(CSc1nnc(COc2ccc(Cl)cc2)o1)N1c2ccccc2CCc2ccccc21	-	25	-	?	-	46
SMILES	KLF5 inhibitor	Ba/F3 V617F tox	APP transl inh	aSyn UTR inh	IEC-6 cytotox	BaF3 parental
Cc1ccc(C(=O)CCNc2ccc(Br)cc2)o1	-	-	-	-	-	-
O=C(CCl)Nc1cccc(-c2cnc3ccccc3n2)c1	-	73	.	-	-	39
CCC(=O)NC(NC(=S)Nc1cccc2cccnc12)C(Cl)(Cl)Cl (stereo unspecified)	-	-	-	-	-	-
COc1ccc2c(Cn3cnc4cc([N+](=O)[O-])ccc4c3=O)cc(=O)oc2c1	-	-	.	72	-	-
Cc1cc(C)c(COc2ccc(/C=N/n3c(C)n[nH]c3=S)cc2)c(C)c1	-	-	-	-	-	-
COc1ccc(NC(=O)CSc2nc3ccccc3c3nc4ccccc4n23)cc1	-	-	80.8	.	-	-
FC(F)Oc1ccc(-c2c[n+]3c(n2-c2ccccc2)CCCCC3)cc1	-	64.1	.	-	-	60.4
Cc1cc(C)c(C)c(S(=O)(=O)NCCCN2CCOCC2)c1C	-	-	-	-	-	90
O=C(NCc1ccc2c(c1)OCO2)C1CC(=O)N(CCc2ccc(F)cc2)C1 (stereo unspecified)	-	.	.	-	-	.
O=C(Nc1ccc(Br)cn1)c1ccc(Cl)s1	-	.	.	-	-	.
CCc1cccc2c1Sc1ccccc1CC2N1CCNCC1 (stereo unspecified)	.	.	.	104.1	.	.
O=C(Nc1cccc(C(F)(F)F)c1)Nc1ccc(N2CCCC2)c(S(=O)(=O)Nc2ccccc2Cl)c1	-	-	-	93	-	-
CN1CCN(C(c2ccc(Br)cc2)c2cc(Cl)c3cccnc3c2O)CC1 (stereo unspecified)	-	.	.	67	-	.
C[C@H](NC(=O)[C@H](Cc1ccccc1)n1c(=O)[nH]c2ccccc2c1=O)C(=O)N1CCC(C(=O)O)CC1	-	.	.	-	-	.
COc1ccc(CN(C)C2c3ccccc3-c3ccccc32)cc1	-	-	-	-	-	-
CC(=O)N1c2ccc(S(=O)(=O)N3CCC(C(=O)N4CC(C)CC(C)C4)CC3)cc2CC1C (stereo unspecified)	-	.	.	-	-	.
COC(=O)c1ccc(CSc2nnc(Nc3ccc(OC)cc3)s2)o1	-	-	-	-	-	-
NC(=O)c1sc2nc3c(c(-c4cccs4)c2c1N)CCCC3	-	-	46	-	-	-
FC(F)(F)c1cc(Oc2ccc(Cl)cc2)nc(-c2ccccn2)n1	-	-	-	-	-	-
COc1ccc2cc1Oc1ccc(cc1)C[C@H]1c3c(cc4c(c3Oc3cc5c(cc3OC)CCN(C)[C@@H]5C2)OCO4)CCN1C	.	.	.	109	.	.
Cc1cc(NC(=O)c2ccc3c(c2)OCO3)no1	-	-	-	-	-	-
Cc1cc(C(=O)COc2cccnc2[N+](=O)[O-])c(C)n1Cc1ccco1	-	-	-	-	-	-
COc1ccc(OC)c(CN2CCN(C(=O)CCC(=O)c3cccs3)CC2)c1	.	.	.	-	.	.
COc1cc(C(=S)N2CCCC2)ccc1OCc1ccc(C)cc1	-	.	.	-	-	.
CN(C)CCCn1cnc2c(c1=N)C(c1ccccc1)c1ccc3ccccc3c1O2 (stereo unspecified)	-	.	.	90	-	.
SMILES	KLF5 inhibitor	Ba/F3 V617F tox	APP transl inh	aSyn UTR inh	IEC-6 cytotox	BaF3 parental
CC1(C)OC(=CC=Nc2ccc(Cl)cc2)OC1(C)C	-	-	.	103	-	-
COCCCNC(=S)N/N=C/c1ccc(O)cc1O	-	-	.	-	-	-
COn1c(C)c(C(C)=O)c2c3nonc3ccc21	-	-	-	-	-	96
COc1ccc(C2=NNC(=O)CC2)cc1	-	-	-	-	-	-
O=C(CCN1C(=O)c2ccccc2S1(=O)=O)Nc1cc(Cl)ccc1Cl	.	.	.	-	.	.
CCCC[n+]1ccn(C2=C([O-])c3ccccc3C(=O)/C2=N\S(=O)(=O)c2ccc(Cl)cc2)c1	-	-	.	66.0	-	-
C/C(=N\NC(=O)c1ccc(NS(=O)(=O)c2cccs2)cc1)c1ccccn1	-	-	.	71	-	-
C/C(=N\NC(=O)C(c1ccccc1)c1ccccc1)c1ccccn1	-	-	69	80	-	-

Source: PubChem BioAssay
